Values joined by “and” are separate entries in the source; they are usually repeats but may differ in a detail not shown here. Identical values can stand only once. Out of some 5,500 compounds screened, about 2,000 (36%) were called active. Inconclusive results (about 18%) are left out. No stated cut-off is given here; in the data, active means normalized growth mostly below about 0.91 (no sharp cut-off); inconclusive means no clear call, values can overlap the other calls; inactive means mostly above about 0.92. Some of the results follow. Where a structure was tested more than once in an assay, its records may differ in their call.
Assay: chemical genetic growth profiling, strain panel (AID 1159580);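 further: tested at 20 µM; growth read once vehicle control cultures reached saturation at 30 °C; 1 = growth at the plate median or of vehicle wells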
Conditions: S. cerevisiae deletion strains, growth OD

Measured: normalized growth

O=C1CCc2cc(OCCCCc3nnnn3C3CCCCC3)ccc2N1
0.998 (inactive) and 0.252 (active): locus YJR075W, strain HOC1, stronger effect = lower value
inactive: locus YAL013W, strain DEP1, stronger effect = lower value 1 | locus YAL021C, strain ccr4, stronger effect = lower value 0.996 | locus YAL026C, strain drs2, stronger effect = lower value 1.01 | locus YAL030W, strain snc1, stronger effect = lower value 0.985 | locus YAL040C, strain CLN3, stronger effect = lower value 1.01 | locus YBL061C, strain skt5, stronger effect = lower value 0.991 | locus YBR009C, strain hhf1, stronger effect = lower value 0.989 | locus YBR021W, strain FUR4, stronger effect = lower value 1.03 | locus YBR023C, strain chs3, stronger effect = lower value 1 | locus YBR171W, strain sec66, stronger effect = lower value 0.981 | locus YBR229C, strain ROT2, stronger effect = lower value 1 | locus YBR231C, strain swc5, stronger effect = lower value 0.99 | locus YBR279W, strain paf1, stronger effect = lower value 0.989 | locus YCL011C, strain gbp2, stronger effect = lower value 0.995 | locus YCL016C, strain dcc1, stronger effect = lower value 1 | locus YCL029C, strain bik1, stronger effect = lower value 0.988 | locus YCL061C, strain MRC1, stronger effect = lower value 0.988 | locus YCL069W, strain vba3, stronger effect = lower value 0.982 | locus YCR088W, strain abp1, stronger effect = lower value 0.992 | locus YDL005C, strain med2, stronger effect = lower value 0.983 | locus YDL035C, strain GPR1, stronger effect = lower value 1.01 | locus YDL040C, strain nat1, stronger effect = lower value 0.988 | locus YDL074C, strain BRE1, stronger effect = lower value 1.03 | locus YDL101C, strain DUN1, stronger effect = lower value 1 | locus YDL134C, strain PPH21, stronger effect = lower value 1.01 | locus YDL185W, strain tfp1, stronger effect = lower value 0.993 | locus YDL192W, strain arf1, stronger effect = lower value 0.971 | locus YDR001C, strain nth1, stronger effect = lower value 0.998 | locus YDR069C, strain doa4, stronger effect = lower value 0.987 | locus YDR101C, strain arx1, stronger effect = lower value 0.977 | locus YDR137W, strain rgp1, stronger effect = lower value 0.894 | locus YDR150W, strain NUM1, stronger effect = lower value 1.01 | locus YDR159W, strain sac3, stronger effect = lower value 0.978 | locus YDR162C, strain NBP2, stronger effect = lower value 1.02 | locus YDR195W, strain ref2 0.958 | locus YDR297W, strain sur2, stronger effect = lower value 0.995 | locus YDR318W, strain mcm21, stronger effect = lower value 1 | locus YDR334W, strain swr1, stronger effect = lower value 0.999 | locus YDR335W, strain msn5, stronger effect = lower value 0.981 | locus YDR388W, stronger effect = lower value 0.99 | locus YDR392W, strain spt3, stronger effect = lower value 0.984 | locus YDR502C, strain sam2, stronger effect = lower value 1.02 | locus YEL003W, strain gim4, stronger effect = lower value 1 | locus YEL037C, strain rad23, stronger effect = lower value 0.999 | locus YEL061C, strain CIN8 (second series), stronger effect = lower value 0.998 | locus YEL061C, strain CIN8, stronger effect = lower value 1 | locus YER002W, strain NOP16, stronger effect = lower value 1.01 | locus YER015W, strain faa2, stronger effect = lower value 0.997 | locus YER016W, strain bim1, stronger effect = lower value 0.993 | locus YER110C, stronger effect = lower value 0.993 | locus YER111C, strain swi4, stronger effect = lower value 0.979 | locus YER155C, strain BEM2 (second series), stronger effect = lower value 0.965 | locus YER155C, strain BEM2, stronger effect = lower value 1.02 | locus YER167W, strain BCK2, stronger effect = lower value 1 | locus YFR010W, strain ubp6, stronger effect = lower value 0.991 | locus YGL078C, strain dbp3, stronger effect = lower value 1 | locus YGL086W, strain mad1, stronger effect = lower value 1 | locus YGL167C, strain pmr1, stronger effect = lower value 0.986 | locus YGL173C, strain kem1, stronger effect = lower value 0.986 | locus YGL227W, strain vid30, stronger effect = lower value 0.985 | locus YGL240W, strain doc1, stronger effect = lower value 0.959 | locus YGL248W, strain PDE1, stronger effect = lower value 1 | locus YGL253W, strain hxk2, stronger effect = lower value 1 | locus YGR078C, strain PAC10, stronger effect = lower value 1.02 | locus YGR135W, strain pre9, stronger effect = lower value 0.997 | locus YGR229C, strain SMI1, stronger effect = lower value 1.01 | locus YGR252W, strain gcn5, stronger effect = lower value 0.956 | locus YHR013C, strain ard1, stronger effect = lower value 0.99 | locus YHR027C, strain rpn1, stronger effect = lower value 0.998 | locus YHR030C, strain SLT2, stronger effect = lower value 1 and 0.979 | locus YHR079C, strain IRE1 (second series), stronger effect = lower value 0.995 | locus YHR079C, strain IRE1, stronger effect = lower value 0.986 | locus YHR094C, strain hxt1, stronger effect = lower value 0.993 | locus YHR129C, strain ARP1, stronger effect = lower value 1 | locus YHR142W, strain chs7, stronger effect = lower value 1 | locus YHR200W, strain rpn10, stronger effect = lower value 0.995 | locus YIL066C, strain RNR3, stronger effect = lower value 1.01 | locus YIL073C, strain SPO22, stronger effect = lower value 0.989 | locus YIL125W, strain kgd1, stronger effect = lower value 1.01 | locus YIR030C, strain dcg1, stronger effect = lower value 0.998 | locus YJL092W, strain hpr5, stronger effect = lower value 0.996 | locus YJL095W, strain BCK1 (second series), stronger effect = lower value 0.984 | locus YJL095W, strain BCK1, stronger effect = lower value 1.01 and 0.989 | locus YJL115W, strain asf1, stronger effect = lower value 0.999 | locus YJL129C, strain trk1, stronger effect = lower value 0.973 | locus YJL134W, strain LCB3, stronger effect = lower value 1 | locus YJL154C, strain vps35, stronger effect = lower value 0.993 | locus YJL164C, strain tpk1, stronger effect = lower value 1 | locus YJL166W, strain qcr8, stronger effect = lower value 0.979 | locus YJL168C, strain set2, stronger effect = lower value 0.992 | locus YJL187C, strain SWE1 (second series), stronger effect = lower value 1.01 | locus YJR043C, strain POL32, stronger effect = lower value 1.01 | locus YJR066W, strain TOR1, stronger effect = lower value 0.942
active: locus YCL061C, strain MRC1 (second series), stronger effect = lower value 0.0772

Source: PubChem BioAssay AID1159580 (chemical genetic matrix, 2015)
